Source: PubChem (The Scripps Research Institute Molecular Screening Center)
Compounds with a hit are over-represented: about 3.5% of the library has one in this group of screens.
TEAD-YAP inh: TEAD-YAP interaction inhibition; 640,000 compounds, 1.4% hits; inhibition, % at 9.12 µM; AID 1259422; HEK-TIYL cells, TEAD-Gal4/YAP UAS-luciferase luminescence; in the data active = inhibition above about 32%;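 also: 0% = median of test compound wells and 100% = reference inhibitor wells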
MITF primary: inhibitors of human MITF. AlphaScreen MITF homodimerization, bead proximity signal. 650,000 compounds, 0.91% hits. AID 1259374. O75030. inhibition, % at 2.6 µM; in the data active = inhibition above about 50%;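 also: 0% = vehicle wells with protein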
FBW7 act: human FBW7 E3 ligase activation, primary screen. AlphaScreen FBW7–phospho-cyclin E peptide binding, activator screen. AID 1259310. normalized activity (activation), % at 26.1 µM. 650,000 compounds, 0.13% hits. Q969H0; in the data active = normalized activity above about 1.9%;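 also: purified mutant Fbw7 with reduced substrate affinity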
GPR151 activ: activates the human receptor GPR151; Q8TDV0; PathHunter beta-arrestin GPR151 cells, luminescence; activation, % at 11.2 µM; 650,000 compounds, 1% hits; AID 1508602; in the data active = activation above about 4.9%;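 also: 0% = median of compound wells and 100% = cells with positive control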
Target sequence (Q8TDV0 whole entry, looked up): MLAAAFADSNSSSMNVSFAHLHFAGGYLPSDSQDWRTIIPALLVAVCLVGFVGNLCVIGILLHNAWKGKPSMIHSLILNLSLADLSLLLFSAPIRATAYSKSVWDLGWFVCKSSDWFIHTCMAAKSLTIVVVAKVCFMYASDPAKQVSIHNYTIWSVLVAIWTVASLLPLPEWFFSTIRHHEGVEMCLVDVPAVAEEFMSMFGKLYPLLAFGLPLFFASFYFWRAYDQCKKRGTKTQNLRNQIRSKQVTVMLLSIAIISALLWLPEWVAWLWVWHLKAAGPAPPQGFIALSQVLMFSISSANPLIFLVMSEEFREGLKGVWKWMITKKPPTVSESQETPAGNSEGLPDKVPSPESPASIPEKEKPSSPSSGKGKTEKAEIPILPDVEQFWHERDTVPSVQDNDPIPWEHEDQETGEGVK
* = called active by the depositor.

SMILES | TEAD-YAP inh | MITF primary | FBW7 act | GPR151 activ
COc1ccc(-c2csc(NC(=O)c3cc(OC)c(OC)c(OC)c3)n2)cc1 | -0.1 | 15.2 | 0.7 | 0.9
O=c1[nH]c(N/N=C/c2ccc(O)cc2O)nnc1Cc1ccccc1 | 8.4 | 103.8* | -0.4 | -1.2
COc1ccc(C(=O)c2oc3ccc(NC(C)=O)cc3c2C)cc1 | -2.7 | 16.6 | 0.1 | -1.0
COc1cccc(/C=N/Nc2ccc3ccccc3n2)c1OC | 98.3* | -11.6 | -0.1 | -2.7
Cc1ccc(C(=O)Nc2nnc(SCC(=O)Nc3ccc(F)c([N+](=O)[O-])c3)s2)cc1 | 82.9* | -2.7 | 0.1 | 0.9
COc1ccc(C2=CC(c3cc(OC)ccc3OC)n3nnnc3N2)cc1 (stereo unspecified) | -4.3 | 4.2 | -0.1 | 0.3
Oc1c(C(Nc2ccc(F)cc2)c2ccncc2)ccc2cccnc12 (stereo unspecified) | -3.1 | 61.0* | -2.1 | -1.3
COc1ccc2cc3cc(C(=O)NC4CCN(Cc5ccccc5)CC4)oc3nc2c1 | 90.2* | -2.9 | -0.3 | -0.7
CCN(CC)c1ccc2cc(-c3nc(C)cs3)c(=O)oc2c1 | 94.4* | -22.7 | 3.4* | -3.7
CC(=O)c1ccc(NC(=O)CSc2nc(C)nc3sc(C)c(C)c23)cc1 | 10.9 | 10.3 | 0.0 | 0.6
COc1ccc(C(=O)N/N=C(\C)CC(=O)Nc2ccccc2Br)cc1OC | 41.5* | -12.4 | -0.3 | -1.7
O=S(=O)(c1ccc(Cl)cc1)N1CCN(C2CCN(Cc3ccccc3)CC2)CC1 | -4.6 | 1.5 | 0.2 | -1.4
Clc1ccc(-c2csc(Nc3c(Cl)cccc3Cl)n2)cc1Cl | -3.7 | -15.4 | 0.1 | 0.5
CCC(C(=O)Oc1coc(CSc2ncccn2)cc1=O)c1ccccc1 (stereo unspecified) | 1.3 | 7.4 | -0.1 | -0.8
c1ccc(Nc2ncnc3nc(Nc4ccc(N5CCOCC5)cc4)[nH]c23)cc1 | -5.7 | -12.4 | 0.1 | 0.5
CCN1CCN(CCCCOc2cccc3ccccc23)CC1 | 2.9 | 34.6 | 0.5 | 0.2
Cc1ncc2c(c1CNC(=O)CSc1ccccc1)CCN(C(=O)C1CCC1)C2 | -10.2 | -8.0 | 0.7 | 0.9
O=C(O)COc1ccccc1/C=C1\C(=O)NC(=O)N(c2cccc([N+](=O)[O-])c2)C1=O | 0.4 | 54.8* | -0.2 | -1.6
CC(C)C(NC(=O)c1ccc(F)cc1)C(=O)O (stereo unspecified) | 1.4 | 2.6 | 0.1 | -1.0
COc1ccc(NC(=O)N(C(C)C)C2CCN(C(C)=O)CC2)c(OC)c1 | -4.2 | 4.4 | 0.0 | 1.0
Cc1ccc2nc(-c3sc4nc(C)ccc4c3N)[nH]c2c1 | 72.1* | -3.0 | -0.1 | -0.3
CCOc1ccc(S(=O)(=O)Nc2cc(OC)ccc2OC)cc1C | 51.7* | 6.1 | 0.0 | -0.6
c1ccc(-c2nc(NC3CCCCC3)cc(-c3ccncc3)n2)nc1 | 35.7* | 0.9 | -0.7 | -1.3
CC(=O)N1CCc2cc(C(=O)CN3CCN(c4ccc(Cl)cc4)CC3)ccc21 | 44.5* | -2.1 | 0.1 | 0.9
CCCCOc1c(I)cc(C(=O)O)cc1OCC | -3.1 | -8.6 | 0.1 | 0.4
SMILES | TEAD-YAP inh | MITF primary | FBW7 act | GPR151 activ
Oc1ccc(CCNc2ccnc(Nc3ccncc3)n2)cc1 | 74.9* | -17.9 | 0.1 | -1.2
Cc1ccc(-c2c[n+]3c(n2-c2ccc(C)cc2)CCCCC3)cc1 | 85.1* | 14.1 | 0.3 | 4.1
COCCN=C1NN=C(c2ccc(C)cc2)CS1 | -25.3 | -0.5 | -0.4 | 1.3
COc1ccc(C2CC(c3cccs3)=NN2C(=O)CSc2nnc(CNC(=O)COc3ccccc3)n2-c2ccccc2OC)cc1 (stereo unspecified) | 32.2* | 3.0 | -0.1 | 1.4
CN1CCc2sc3nc(C(=O)Nc4ccc(F)cc4)c(N)cc3c2C1 | -1.8 | 1.8 | -0.1 | 0.1
C=C(C)CN1C(=O)NC(CC)(C2CCN(Cc3ccc(OC)c(C)c3OC)CC2)C1=O (stereo unspecified) | 8.1 | 9.2 | -0.1 | 0.9
CN1CCc2cc(C(CNC(=O)Nc3cccc(Cl)c3)N(C)C)ccc21 (stereo unspecified) | 48.9* | -3.3 | -0.2 | -1.2
O=C1N[C@H](CO)C(=O)N2CCN(Cc3cnn(-c4ccccc4)c3)C[C@H]12 | 6.6 | 14.7 | 0.8 | 0.6
CC(=O)Nc1ccc(-n2c(C)ccc2C)c(C(=O)O)c1 | 2.3 | 57.4* | -1.3 | 1.2
COc1ccc(C(=O)Nc2ncc(Cc3ccc(C)cc3)s2)cc1OC | 39.1* | 9.9 | 1.1 | -0.8
CCn1cnc2sc(C(=O)Nc3nc4ccc(Br)cc4s3)c(C)c2c1=O | 39.7* | -9.9 | -0.2 | 1.0
CC1(Cc2ccccc2C#N)C(=O)Nc2cc(F)ccc21 (stereo unspecified) | -12.1 | 2.9 | -0.1 | -0.6
O=C(/C=C/c1cccs1)N1CCc2ccccc21 | 70.2* | 17.9 | 0.3 | -6.1
CCN(CC)C(=O)C1CCCN(c2nc(Nc3ccc(Oc4ccccc4)cc3)c3ncn(C4CCCCC4)c3n2)C1 (stereo unspecified) | 5.3 | 11.4 | 5.4* | -0.1
CCOC(=O)c1c(NC(=O)c2cc(-c3cc(C)ccc3C)nc3ccccc23)sc2c1CCCC2 | -5.2 | -15.7 | 0.1 | -0.9
CC1=C(C(=O)OCc2ccc3c(c2)OCO3)C(c2ccc([N+](=O)[O-])cc2)NC(=O)N1 (stereo unspecified) | 76.1* | 3.6 | 0.0 | -0.4
CC(=O)Nc1ccc(S(=O)(=O)N2CCCC(N3CCOCC3)C2)cc1 (stereo unspecified) | -8.5 | -2.4 | 0.0 | -0.7
CCOc1ccc(Nc2ncnc3nc[nH]c23)cc1 | 50.9* | 1.6 | -0.1 | -2.1
COc1cc(OC)cc(C(=O)Nn2c(-c3ccc(C(C)(C)C)cc3)nc3ccccc3c2=O)c1 | 38.2* | -5.1 | -0.1 | -0.7
COc1ccccc1-c1ccc(=O)n(CC(=O)NCc2ccccc2)n1 | -10.4 | 21.3 | 0.2 | -0.7
COc1ccc(C(=O)Nc2ncc(Cc3cccc(Cl)c3)s2)cc1OC | 53.1* | 8.8 | 0.5 | 1.1
CN1CCN(CCOCCOc2ccc(Br)cc2Cl)CC1 | 15.5 | 48.5 | -0.1 | 0.8
Cc1cccc(N2C(=O)/C(=C/C=C\c3ccccc3)S(=O)(=O)C2c2cccc([N+](=O)[O-])c2)c1 (stereo unspecified) | 5.3 | 23.7 | 0.1 | 0.2
Cc1sc(NC(=O)CC(C)(C)C)nc1-c1ccc2c(c1)CCN2S(C)(=O)=O | -12.6 | -13.5 | -0.2 | 0.4
Cc1cccc(-n2c(C)nc3cc(C(=O)NC4CCCCC4C)ccc32)c1 (stereo unspecified) | -6.0 | 16.6 | 0.1 | 1.2
SMILES | TEAD-YAP inh | MITF primary | FBW7 act | GPR151 activ
O=C(C1CCN(Cc2cc(Cl)ccc2O)CC1)N1CCN(Cc2ccccc2)CC1 | 5.5 | 59.1* | 0.1 | 0.9
CC(C)c1ccc(/C=N/Nc2ncnc3nc[nH]c23)cc1 | 52.1* | 6.8 | -0.2 | -0.2
O=C(C1CCN(Cc2ccccc2O)CC1)N1CCCCC1 | 0.0 | 52.4* | 0.3 | -1.3
COc1ccc(C(=S)N2CCOCC2)cc1OC(=O)c1cccc2ccccc12 | -4.9 | 4.6 | 0.3 | 2.2
NC1=C/C(=N\S(=O)(=O)c2ccccc2)c2ccccc2C1=O | 95.8* | 10.2 | -0.4 | 0.3
O=C1c2ccccc2C(=O)N1/N=C/c1c(F)cccc1F | 5.5 | -10.2 | 1.1 | -1.9
O=C(NCc1nc2ccccc2[nH]1)c1ccc2nc(-c3ccc(N4CCOCC4)nc3)sc2c1 | -49.0 | 2.0 | 6.9* | 0.1
